Bioassay records as filed in PubChem BioAssay.
Vaccinia mCherry: vaccinia inhibition (mCherry reporter). 310,000 compounds, 0.63% hits. Potency, µM (doses to about 36.5 µM), inactives show at the top dose activity change, negative = inhibition, actives largely listed as inhibitors. Vaccinia virus mCherry reporter infection, fluorescence. AID 720579; calls by dose curve; tested in A549 cells; note: potency is the fitted concentration of half-maximal effect; nearly all actives have a fitted effect of over 35% in size
HCV inhibitor: HCV inhibition | Huh7.5.1 HCVcc-Cre infection, luciferase reporter, 44 h | Potency, µM (series often up to 41.8 µM), without a hit: top-dose activity change, negative = inhibition, actives largely listed as inhibitors | 340,000 compounds, 3.4% hits | AID 651820; active = well fitted inhibition curve with a large enough effect; inconclusive = small, poorly fitted or top-dose-only effect, or another doubt; inactive = no such curve, though single readings can be large or run the other way; note: potency is the fitted concentration of half-maximal effect
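A cell-based infection assay in which seeded cells (1,000 per well) receive test compound after 4 h, are inoculated with HCVcc-Cre at approximately 0.5 moi, and are incubated 44 h before luminescence detection.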
HCMV antiviral: blocks human cytomegalovirus replication. activity change, negative = inhibition, % at 57.5 µM. 410,000 compounds, 4.5% hits. HFF cells, HCMV-luciferase reporter, 72 h; stronger effect = lower value; in the data active = activity change below about -60%; inconclusive = no clear call, values can overlap the other calls; inactive = above about -39%
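Human foreskin fibroblasts infected with luciferase-reporter HCMV at MOI 1 PFU/cell, compounds at two doses. Luciferase measured 72 h post infection; normalized to buffer-only basal and Salinomycin (10uM) controls.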
VACV Venus inh: vaccinia inhibition (Venus reporter); 330,000 compounds, 0.46% hits; Potency, µM (doses to about 36.5 µM), inactives show at the top dose activity change, negative = inhibition, actives largely listed as inhibitors; Vaccinia virus Venus reporter expression, fluorescence; calls by dose curve; tested in A549 cells; note: potency is the fitted concentration of half-maximal effect; nearly all actives have a fitted effect of over 30% in size
FMDV inh: blocks foot and mouth disease virus | FMDV antiviral cell-based qHTS | AID 1159524 | Potency, µM (series often up to 57.9 µM), without a hit: at the highest dose activity change, negative = inhibition, actives largely listed as inhibitors | 410,000 compounds, 1.2% hits; calls by dose curve; tested in HEK293T cells; note: read-out not given here; potency is the fitted concentration of half-maximal effect; nearly all actives have a fitted effect of over 45% in size
Active calls of the source: *; [ ] = dose if it differs, or a comment. This is a sample that favours compounds with a hit; in the whole collection about 7.3% have one here. % is set by controls: 0 for no effect and ±100 for the full control effect.

`Cc1cccc(-c2nc(CN3CCCC(C(=O)NCc4ccc(Cl)cc4)C3)c(C)o2)c1` (stereo unspecified) gave Vaccinia mCherry -4.6%, HCMV antiviral 6.6, VACV Venus inh -9.4% and FMDV inh inconclusive.
`CC1CCCN(CCCNC(=O)c2ccc3c(c2)N(Cc2cccc(Cl)c2)C(=O)c2ccccc2S3=O)C1` (stereo unspecified) gave Vaccinia mCherry -13.5%, HCMV antiviral -81.3*, VACV Venus inh inconclusive and FMDV inh -1.4%.
For Oc1cc(O)c(/C=C/c2ccnc3ccccc23)c(O)c1 the results were Vaccinia mCherry 29.2% and VACV Venus inh -3.3%.
Cc1ccc(-c2cc(C(=O)N/N=C/c3c(C)nn(-c4ccccc4)c3C)[nH]n2)cc1 was read as HCV inhibitor inconclusive and HCMV antiviral -98.5*.
For O=C(CSc1nc(C2CCCCC2)nc2ccccc12)NCc1ccco1 the results were Vaccinia mCherry inconclusive, HCV inhibitor inconclusive, HCMV antiviral -102.4*, VACV Venus inh inconclusive and FMDV inh inconclusive.
Screening Cc1ccc(NC(=O)c2ccc(F)c(S(=O)(=O)N3CCc4ccccc4C3)c2)cc1F returned Vaccinia mCherry -1.0%, HCMV antiviral -67.5*, VACV Venus inh -16.3% and FMDV inh 0.0%.
O=C(Nc1ccc(OCc2cc(=O)n3c4c(sc3n2)CCCC4)cc1)c1cccc(F)c1 was read as Vaccinia mCherry -4.7%, HCMV antiviral -1.0, VACV Venus inh -3.1% and FMDV inh 0.1%.
OCCN1CCN(c2ncnc3c2sc2nc(N4CCOCC4)c4c(c23)CCC4)CC1 was read as Vaccinia mCherry inconclusive, HCV inhibitor 11.2µM*, HCMV antiviral 2.6 and VACV Venus inh inconclusive.
Screening CC(=O)c1cn(CC(=O)Nc2cccc(C)c2C)c2ccccc12 returned Vaccinia mCherry -18.7%, HCV inhibitor inconclusive, HCMV antiviral -69.5*, VACV Venus inh -25.9% and FMDV inh inconclusive.
N=c1c2c(n(Cc3ccc(Cl)c(Cl)c3)c3c1CCC3)CCCC2 was read as HCV inhibitor inconclusive, HCMV antiviral -86.4*, VACV Venus inh inconclusive and FMDV inh inconclusive.
Screening COc1cc(OCc2ccccc2)c(OC)c(OCc2ccccc2)c1 returned Vaccinia mCherry inconclusive, HCV inhibitor 10µM*, HCMV antiviral 34.3, VACV Venus inh -4.5% and FMDV inh 5.7%.
For CCCSc1nc(N2CCOCC2)c2c(c1C#N)CCCC2 the results were Vaccinia mCherry -18.1%, HCV inhibitor 11.2µM*, HCMV antiviral -31.3, VACV Venus inh -15.5% and FMDV inh inconclusive.
`O=C1C2CCCN2C(c2cccnc2)N1c1ccc(Cl)cc1` (stereo unspecified) gave Vaccinia mCherry -16.8%, HCV inhibitor -5.8%, HCMV antiviral -15.9, VACV Venus inh -1.0% and FMDV inh -15.1%.
COc1ccc(/C=C(\C#N)C(=O)OCC(=O)Nc2c(C)cccc2C)cc1 was read as Vaccinia mCherry inactive, HCV inhibitor 10.1%, HCMV antiviral -61.4*, VACV Venus inh -13.4% and FMDV inh -23.2%.
Screening Cc1cc(=O)oc2cc(Oc3ccc([N+](=O)[O-])cc3[N+](=O)[O-])ccc12 returned Vaccinia mCherry inactive, HCV inhibitor inconclusive, HCMV antiviral 3.5, VACV Venus inh -8.5% and FMDV inh 35.5µM*.
Screening COC(=O)c1cccc(CN2C(=O)C(C)Sc3cc(Cl)ccc32)c1 (stereo unspecified) returned Vaccinia mCherry inactive, HCMV antiviral 94.0, VACV Venus inh -18.3% and FMDV inh 16.6%.
For O=C(Nc1cc(S(=O)(=O)N2CCOCC2)ccc1O)c1ccc(NS(=O)(=O)c2ccc(Cl)s2)cc1 the results were Vaccinia mCherry -21.1%, HCV inhibitor inconclusive, HCMV antiviral -23.0, VACV Venus inh -1.8% and FMDV inh -2.1%.
Screening COc1ccc(-c2cc(C(F)(F)F)nc(S(=O)(=O)CCCC(=O)Nc3cc(C)on3)n2)cc1OC returned Vaccinia mCherry -20.8%, HCV inhibitor inconclusive, HCMV antiviral 47.0, VACV Venus inh -19.9% and FMDV inh 12.6µM*.
Screening O=C(Nc1nc2cc3c(cc2s1)OCO3)c1ccco1 returned Vaccinia mCherry inactive, HCV inhibitor 0.3%, HCMV antiviral 0.0, VACV Venus inh -7.5% and FMDV inh -75.2%.
For O=C(COc1nsnc1N1CCOCC1)N/N=C/c1ccccc1O the results were Vaccinia mCherry 22.4µM*, HCV inhibitor inconclusive, HCMV antiviral 38.6, VACV Venus inh inconclusive and FMDV inh -3.6%.
